# Hck-Nef inh – inhibitors of Nef-activated human Hck kinase, primary screen, biochemical, Z-Lyte FRET, 384-well, Hck-YEEI; Recombinant Hck-YEEI plus Nef, Z-Lyte FRET kinase assay; AID 463187, 2010; 220,000 tested, 0.68% active; inhibition, % at 20 µM;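 active = Hck-Nef kinase inhibition above about 50%, limit read from the data; inactive = inhibition below that limit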;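 also: 0% = DMSO with Hck plus Nef and 100% = Hck alone without Nef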
# Target sequence (P08631 whole entry, looked up): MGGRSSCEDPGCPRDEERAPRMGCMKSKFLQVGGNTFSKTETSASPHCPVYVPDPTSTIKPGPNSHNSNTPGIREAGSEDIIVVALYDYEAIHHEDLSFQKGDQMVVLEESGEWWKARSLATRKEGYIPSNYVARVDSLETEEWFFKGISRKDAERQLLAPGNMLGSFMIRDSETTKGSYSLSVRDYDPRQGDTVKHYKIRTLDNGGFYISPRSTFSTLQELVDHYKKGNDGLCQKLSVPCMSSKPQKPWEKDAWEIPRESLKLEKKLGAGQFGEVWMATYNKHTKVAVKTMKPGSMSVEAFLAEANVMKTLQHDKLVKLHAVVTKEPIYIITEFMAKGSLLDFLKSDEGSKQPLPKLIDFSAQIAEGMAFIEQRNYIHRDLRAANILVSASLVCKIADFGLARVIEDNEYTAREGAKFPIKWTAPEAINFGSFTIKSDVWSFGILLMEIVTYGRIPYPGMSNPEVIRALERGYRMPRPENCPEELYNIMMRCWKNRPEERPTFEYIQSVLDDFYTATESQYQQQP
# EP2 mod – EP2 receptor modulators, cAMP readout, primary screen, cell-based, HTRF cAMP, PGE2 stimulation; EP2-expressing cells, cAMP HTRF FRET, PGE2 co-stimulation; induction, % at 25 µM; 260,000 tested, 0.83% active;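 active = compounds whose cAMP rise, as percent of the full-agonist control response, exceeds 60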;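 also: rat C6 glioma line stably carrying human EP2 under a CMV promoter; the protocol text gives 20 µM as final concentration; 100% = response of wells given 1 µM PGE2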
# PGE2 EP2 inh – human EP2 receptor antagonists, primary screen, TR-FRET cAMP, C6 glioma cells. Prostaglandin E2 receptor EP2 subtype (Homo sapiens), P43116. C6 glioma cells expressing human EP2; cells stimulated with saturating PGE2. inhibition, % at 25 µM. 260,000 tested, 0.52% active;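 active = percent inhibition above 40 after rounding to a whole number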;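 also: rat C6 glioma host cells with rolipram phosphodiesterase inhibitor present; the protocol text gives 20 µM as final concentration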
# Arbovirus inh – antivirals against arbovirus infection, primary screen, cell-based, full library, 10K replicate subset. arbovirus infection cell-based antiviral screen. inhibition, % at 10 µM. 200,000 tested, 0.37% active. AID 1251, 2008; in the data active = inhibition above about 30%
# p97 ATPase inh – inhibitors of human p97 ATPase, primary screen, biochemical | Transitional endoplasmic reticulum ATPase (Homo sapiens), P55072 | recombinant p97 ATPase, Kinase-Glo ATP luminescence, 3 h | inhibition, % at 8 µM | 220,000 tested, 0.42% active | AID 1481, 2009; in the data active = inhibition above about 15%;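 also: 0% = DMSO vehicle and 100% = wells lacking enzyme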
# EP2 confirm – cAMP induction in EP2, EP4, beta2-AR and parental cells, confirmation, counter-screen for EP2 modulator project, cell-based, five parallel assays, C6 glioma, HEK293; shares compounds with EP2 mod; cAMP HTRF induction; plus low (about EC15) PGE2 agonist; calls only at 20 µM (by protocol); 1,300 tested, 47% active; AID 1080, 2008;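 active = cAMP induction above 50% in the main assay while under 30% in all four parallel counter assays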;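 also: rat C6 glioma cells stably expressing human EP2 receptor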
# * hit, by the source's call; i = inactive; / = no result shown; + = active, no number; ! = not confirmed by another sample. Shown are actives, neighbours in structure and some others; about 2.4% of the full set was active somewhere.
SMILES,Hck-Nef inh,EP2 mod,PGE2 EP2 inh,Arbovirus inh,p97 ATPase inh,EP2 confirm
Cc1c(F)cccc1NC(=O)CCCCCC1NC(=O)NC1C (stereo unspecified),4,77*,9,5,0,i
CCOC(=O)C1=C(CC)Nc2ccccc2N=C1NC(=O)c1oc2ccccc2c1C,21,69*,14,7,1,i
Cc1cc(=O)oc(C)c1C(=O)OC(C(=O)c1ccccc1)c1ccccc1 (stereo unspecified),3,67*,8,-4,-2,i
Clc1ccc2nc(-c3ccncc3)c(NCC3CCCO3)n2c1 (stereo unspecified),/,23,/,/,/,/
O=C(NCc1cccs1)c1cc2nc(-c3ccco3)cc(C(F)(F)F)n2n1,/,-40,7,/,/,/
C[C@H](C(=O)c1ccccc1)[C@@H](c1ccccc1)N1CCOCC1,/,56,12,/,/,+
CNC(=O)c1cc2c(=O)n3cc(C)ccc3nc2n(C(C)C)c1=N,171*,73*!,14,4,2,i
CCn1c(SCC(=O)Nc2ccc(OC)cc2OC)nnc1-c1ccco1,/,7,10,/,/,/
O=c1cc(N2CCCCC2)c(-c2ccccc2)nn1Cc1cccc(Cl)c1,0,81*,7,-8,-7,+
COC(=O)c1c(NC(=O)c2ccccc2F)sc(C(=O)Nc2cccc(OC)c2)c1C,/,6,8,/,/,/
CC1CCc2cc(F)cc3c(O)c(C(=O)NCc4ccco4)c(=O)n1c23 (stereo unspecified),-2,69*,/,-1,6,i
O=C(Nc1cc2c(cc1C(=O)c1ccccc1)OCCO2)c1cccs1,/,16,7,/,/,/
N#CC1(Cc2ccccc2Cl)c2ccccc2C=CN1C(=O)c1ccccc1 (stereo unspecified),-22,70*,/,-3,-4,i
Cc1nc(N2N=C(c3ccc(Cl)cc3)CC2c2ccco2)sc1C(=O)N(C)C (stereo unspecified),17,72*,5,9,-4,+
O=Cc1cn(-c2ccccc2)nc1-c1cc2ccccc2oc1=O,1,56,18,2,2,/
CCCc1cc(-c2nc(N)ncc2-c2ccc3c(c2)OCCCO3)c(O)cc1OC,20,88*,9,-45,-2,+
NC(=O)c1c(NC(=O)CN(C(=O)C2CCC2)C2CCCC2)sc2c1CCCC2,/,3,3,/,/,/
COc1ccc(CN2CCc3c(nc(N4CCCC(C)C4)[nH]c3=O)C2)cc1CO (stereo unspecified),/,-33,1,/,/,/
CCOC(=O)C1=C(NC(=O)c2cc3ccccc3oc2=O)SC2CCCCC12 (stereo unspecified),/,-37,7,/,/,/
O=C(CSc1ncnc2c1oc1ccccc12)Nc1cccc(F)c1,0,67*,13,-3,3,i
C=CCOc1ccccc1CNc1ccccc1C,5,81*,7,0,1,+
O=C(O)[C@@H]1[C@H](C(=O)O)[C@@H](C(=O)O)C[C@H]1C(=O)O,/,61*,13,/,/,i
COc1ccc(C(=O)Nc2nc3c(Cl)c(Cl)ccc3s2)cc1OC,/,9,20,/,/,/
COc1ccc(C(=O)N2N=C(c3ccccc3)CC2(O)C(F)(F)F)cc1 (stereo unspecified),2,83*,11,4,-1,+
C=CCn1cc(C(c2c(C)[nH][nH]c2=O)c2c(C)[nH][nH]c2=O)c2ccccc21,/,-15,11,/,/,/
SMILES,Hck-Nef inh,EP2 mod,PGE2 EP2 inh,Arbovirus inh,p97 ATPase inh,EP2 confirm
Cc1nc2c(-c3ccccc3)c(C)nn2c(C)c1CCC(=O)N1CCOCC1,1,78*,15,-1,-5,i
O=C(CSc1ccc(-c2nc3ccccc3[nH]2)cn1)Nc1ccc2c(c1)OCO2,/,-41,16,/,/,/
COc1cc2ccccc2cc1C(=O)NC(=S)Nc1cc(C(=O)O)ccc1C,9,100*,2,42*,-6,+
COCCNC(=S)N(CCCN1CCOCC1)Cc1cc2c(C)ccc(C)c2[nH]c1=O,/,23,4,/,/,/
S=C1NCCc2ccc(Cl)cc2C1c1ccccc1 (stereo unspecified),1,75*,7,-8,2,+
COc1ccc(/C=C2/SC(=O)N(CCC(=O)Nc3ccccc3)C2=O)cc1OC,35,-2,13,3,3,/
c1ccn(-c2ncnc3sc4c(c23)CCCC4)c1,2,65*,10,0,2,+
Cc1nc(NC(=O)c2ccco2)sc1C(=O)Nc1ccc(Br)cc1,2,-30,13,-31,8,/
NC(=O)COc1ccc(-n2cnnn2)cc1,19,9,6,-4,6,/
CCOP(=O)(OCC)c1nc(-c2ccc(C)cc2)oc1NCc1ccccc1,2,81*,10,-8,1,+
CCn1c(COc2ccccc2OC)n[nH]c1=S,/,6,17,/,/,/
COc1cccc(/C=N/c2oc(-c3ccccc3)cc2C#N)c1O,3,78*,14,-15,-4,i
CC12CCC(C(=O)N(CSC(=S)N/N=C\c3ccccc3Cl)C1=O)C2(C)C (stereo unspecified),-1,70*,23,0,0,i
Cc1oc2c(c1C(=O)Nc1cccc3ccccc13)CCCC2,0,25,13,-4,0,/
O=C(CN1CCCC1=O)N1CCC(c2nc3sc4c(c3c(=O)[nH]2)CCCC4)CC1,/,-5,/,/,/,/
C=C(C)Cn1c(C)cc(C)c(S(=O)(=O)c2cccc(C)c2)c1=O,16,90*,6,10,-8,+
CC(C)[C@@H](Cn1nc(-c2ccc(F)c(F)c2)ccc1=O)NC(=O)C1CC1,/,-15,/,/,/,/
Cc1ccc(N=C(N)N=C(N)N)cc1,18,1,7,/,3,/
CCOP(=O)(OCC)c1nc(-c2cccc3ccccc23)oc1NCc1ccc(OC)cc1,29,71*,9,-27,-6,i
COCCn1c(SCC(=O)N2C(C)CCCC2C)nnc1-c1ccncc1 (stereo unspecified),/,-7,7,/,/,/
CCOP(=O)(OCC)c1nc(/C=C/c2ccccc2)oc1NCc1ccccc1,25,51,3,-7,-9,i
COc1cc2cc(CN(Cc3cccs3)Cc3nnnn3C(C)(C)C)c(=O)[nH]c2cc1OC,/,17,7,/,/,/

# Source: PubChem BioAssay
